Among the test systems are T-47D breast; BT-549 breast; MDA-MB-435 melanoma; SW-620 colon; MCF7 breast; HCT-116 colon; HCC-2998 colon; KM12 colon.
Assay in all cases: NCI-60 one-dose screen, 48 h (100 = growth as untreated, 0 = no growth, -100 = all killed)
Holding throughout (conditions): 10 µM unless noted

About 83,000 compounds went through this panel and 20% of them were active in at least one assay; those are over-represented in the sample as a whole.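 Growth was measured after 48 h exposure to one concentration of compound in 96-well plates. Values under 10 count as active.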 Values without a mark were called inactive. Active and inactive are the calls of the source.

In the case of `O=C1NC(=O)C(=Cc2cc(-c3ccc(Cl)cc3)n(-c3ccccc3)n2)C(=O)N1`, the growth with T-47D breast was 93.6%; in the test with BT-549 breast, 83.9%; with MDA-MB-435 melanoma, 94.5%; in the test with SW-620 colon, 96.7%; with MCF7 breast, 93.2%; in the test on HCT-116 colon, 94%. Also, the growth was 110% with HCC-2998 colon and 102% in the test on KM12 colon.
Consider `CCN(CC)c1ccc(/C=N/NC(=O)c2ccccc2Nc2ccnc(C(F)(F)F)c2)c(O)c1`, for which the growth in the test with T-47D breast is 22.3%; in the test on BT-549 breast, 38.5%; in the test on MDA-MB-435 melanoma it was 29.3%; in the test on SW-620 colon, 37.3%; in the test with MCF7 breast, 20.4%; in the test with HCT-116 colon, 27.7%. For the same molecule, the growth in the test on HCC-2998 colon is 76.7%; with KM12 colon, 31.4%.
Regarding `O=C1Nc2ccccc2/C1=C/c1cccn1CCCCCCn1c2ccccc2c(=O)c2ccccc21`, the growth with T-47D breast was -3% (active); in the test on BT-549 breast, 63.5%; in the test with MDA-MB-435 melanoma, 96.7%; in the test on SW-620 colon it was 102%; with MCF7 breast, 1.03% (active); in the test with HCT-116 colon, 70.4%. Besides, the growth was 42.8% with HCC-2998 colon and 12.8% with KM12 colon.
As for `CC1=NC(=S)NC(c2ccccc2)/C1=C1/CC(c2ccccc2O)NN1` (configuration not stated), the growth with T-47D breast is 100%; in the test on BT-549 breast, 99.6%; in the test with MDA-MB-435 melanoma it was 103%; in the test on SW-620 colon, 100%; in the test with MCF7 breast it was 102%; in the test on HCT-116 colon, 99.6%. Further, the figures for the growth in the test with HCC-2998 colon and in the test with KM12 colon were 113% and 104%, respectively.
Consider `COc1ccc(C2CC(=O)Oc3c(OC)c4c(c(OC)c32)OCO4)cc1` (configuration not stated), for which the growth is 103% in the test with T-47D breast; 87.6% in the test on BT-549 breast; 56.8% in the test on MDA-MB-435 melanoma; 89.7% in the test on SW-620 colon; 92.7% in the test with MCF7 breast; 96.9% with HCT-116 colon. In addition, the figures for the growth with HCC-2998 colon and with KM12 colon were 97% and 88.1%, respectively.
With `COc1cccc2cc(N(C)c3ncnc4ccccc34)ccc12`, the growth with T-47D breast was 59.1%; in the test on BT-549 breast it was 32.3%; in the test on MDA-MB-435 melanoma, 16.6%; in the test with SW-620 colon it was 20.5%; in the test on MCF7 breast it was 6.28% (active); in the test with HCT-116 colon, 8.07% (active). Moreover, the growth is 21.2% in the test on HCC-2998 colon and 5.11% (active) with KM12 colon.
Take `CN(C)CC1C(=O)O[C@H]2[C@H]1CC/C(COC(=O)NCc1ccc(Cn3c(=O)sn(CCCI)c3=O)cc1)=C\CC[C@@]1(C)O[C@@H]21` (some centres not stated): the growth is -55.5% (active) in the test with T-47D breast; 50.1% in the test with BT-549 breast; 20.5% in the test with MDA-MB-435 melanoma; -74.9% (active) in the test on SW-620 colon; -55.4% (active) in the test on MCF7 breast; -73.2% (active) in the test on HCT-116 colon. For the same molecule, the values for the growth with HCC-2998 colon and in the test with KM12 colon were 41% and 105%, respectively.
Take `C=C(CNCCO)[C@@H]1CC[C@]2(CO)CC[C@]3(C)[C@H](CC[C@@H]4[C@@]5(C)CCC(NCCO)C(C)(C)[C@@H]5CC[C@]43C)[C@@H]12` (some centres not stated): the growth with T-47D breast was 84.4%; with BT-549 breast, 78.9%; with MDA-MB-435 melanoma it was 70.2%; with SW-620 colon, 73.8%; in the test with MCF7 breast, 47.4%; in the test with HCT-116 colon it was 44.3%. The growth is 71.7% in the test with HCC-2998 colon and 63.4% in the test on KM12 colon.
In the case of `O=C1c2ccccc2C(=O)c2cc(Cn3c[n+](Cc4ccc5ccccc5c4)c4ccccc43)ccc21`, the growth in the test with T-47D breast was 41.2%; in the test on BT-549 breast, 47%; with MDA-MB-435 melanoma, 38.4%; in the test on SW-620 colon it was 64.4%; in the test on MCF7 breast, 39.9%; in the test on HCT-116 colon, 41.2%. The growth with HCC-2998 colon was 46.2%; with KM12 colon it was 25.5%.
Regarding `COc1ccc(-c2ccc(-c3ccc(C(=N)N)o3)o2)cc1`, the growth was 26.7% with T-47D breast; 59.6% in the test with BT-549 breast; -65.4% (active) with MDA-MB-435 melanoma; 12.9% in the test on SW-620 colon; 10.4% in the test with MCF7 breast; -5.19% (active) with HCT-116 colon. The growth was -48.7% (active) with HCC-2998 colon and 11% with KM12 colon.
For the molecule `O=c1c2cccc3c(N4CCOCC4)ccc(c32)c2nc3ccccc3n12`, the growth in the test with T-47D breast is 38.1%; with BT-549 breast, 93.8%; in the test with MDA-MB-435 melanoma, 104%; in the test with SW-620 colon, 103%; in the test with MCF7 breast it was 24%; in the test with HCT-116 colon, 87%. In addition, the growth in the test on HCC-2998 colon was 73.2%; in the test with KM12 colon, 78.1%.
Take `COc1ccc(CNc2c3ccccc3nc3ccccc23)cc1OC`: the growth with T-47D breast is 25.8%; with BT-549 breast, 42.1%; in the test on MDA-MB-435 melanoma, 29.4%; in the test on SW-620 colon it was 16%; in the test on MCF7 breast it was 0.674% (active); in the test with HCT-116 colon it was 12.2%. The growth with HCC-2998 colon was 30.1%; with KM12 colon, 31.6%.
Consider `Clc1ccc2c(NCCCn3cnc4c(N5CCCC5)nc(Cl)nc43)ccnc2c1`, for which the growth in the test on T-47D breast is 85.6%; with BT-549 breast it was 97.7%; in the test on MDA-MB-435 melanoma, 101%; in the test on SW-620 colon, 103%; in the test with MCF7 breast, 91.9%; with HCT-116 colon, 93.4%. The results for the growth in the test with HCC-2998 colon and with KM12 colon were 108% and 98.1%, respectively.
For the molecule `COc1cc2c(c(OC)c1OC)C(=O)CC(c1cccc(C(=O)Nc3ccc(Br)cc3)c1)O2` (configuration not stated), the growth with T-47D breast was 20.3%; with BT-549 breast, 34%; in the test with MDA-MB-435 melanoma, 30.3%; in the test on SW-620 colon, 85.8%; with MCF7 breast, 42.9%; in the test with HCT-116 colon, 46.6%. The growth in the test with HCC-2998 colon is 92.1%; with KM12 colon, 62.9%.

For the origin of these results see PubChem BioAssay (NCI).
